Test results taken from PubChem BioAssay (NCATS).
Results filed as inconclusive are left out. Calls of active or inactive are those of the source. Calls follow the shape of the full dose curve.

Target: Nucleoprotein (Lymphocytic choriomeningitis virus (strain Armstrong)) (UniProt P09992)
Experiment: qHTS for Inhibitors of the Functional Ribonucleoprotein Complex (vRNP) of Lymphocytic Choriomeningitis Arenaviruses (LCMV): LCMV Primary Screen - GLuc reporter signal (AID 1347086); also: nearly all actives have a fitted effect of over 70% in size
Settings: LCMV minigenome vRNP cell assay, Gaussia luciferase reporter; series mostly up to 57.5 µM; activity change, negative = inhibition: at the top concentration
% is scaled to controls: 0 for no effect and ±100 for the full control effect; potency is read from the fitted curve at half-maximal effect.

Chain of Nucleoprotein (Lymphocytic choriomeningitis virus (strain Armstrong)) (P09992 whole entry, looked up): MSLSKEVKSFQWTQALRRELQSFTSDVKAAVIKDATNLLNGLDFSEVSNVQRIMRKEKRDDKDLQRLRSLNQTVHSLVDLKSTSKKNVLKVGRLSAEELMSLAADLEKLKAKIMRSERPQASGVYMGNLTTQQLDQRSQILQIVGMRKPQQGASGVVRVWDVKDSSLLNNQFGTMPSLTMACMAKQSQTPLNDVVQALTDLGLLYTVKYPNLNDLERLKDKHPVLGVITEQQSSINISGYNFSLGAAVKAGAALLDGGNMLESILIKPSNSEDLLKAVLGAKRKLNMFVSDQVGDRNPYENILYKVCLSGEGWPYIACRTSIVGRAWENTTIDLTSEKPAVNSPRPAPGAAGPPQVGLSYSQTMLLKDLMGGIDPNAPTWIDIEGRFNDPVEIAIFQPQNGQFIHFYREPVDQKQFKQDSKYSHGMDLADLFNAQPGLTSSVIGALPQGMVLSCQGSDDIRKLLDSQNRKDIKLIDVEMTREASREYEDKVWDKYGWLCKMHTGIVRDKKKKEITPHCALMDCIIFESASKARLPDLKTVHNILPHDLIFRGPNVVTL

Compound	activity change, negative = inhibition	Potency
NCc1cc(=O)[nH]o1	12.2% (inactive)	
c1cc2c(cc1[C@H]1OC[C@H]3[C@H]1CO[C@H]3c1ccc3c(c1)OCO3)OCO2	5.32% (inactive)	
C[C@@H]1CC[C@@]2(OC1)O[C@H]1C[C@H]3[C@@H]4CC=C5C[C@@H](O[C@@H]6O[C@H](CO)[C@@H](O[C@@H]7O[C@@H](C)[C@H](O)[C@@H](O)[C@@H]7O)[C@H](O)[C@@H]6O[C@@H]6O[C@@H](C)[C@H](O)[C@@H](O)[C@@H]6O)CC[C@]5(C)[C@@H]4CC[C@]3(C)[C@@H]1[C@H]2C	6.28% (inactive)	
Nc1ccc(N=Nc2ccccc2)cc1	-25.5% [at 115 µM] (inactive)	
N#C[C@H](O[C@@H]1O[C@H](CO[C@@H]2O[C@H](CO)[C@H](O)[C@H](O)[C@H]2O)[C@H](O)[C@H](O)[C@H]1O)c1ccccc1		24.3 µM (active)
COc1ccc(N(C(=O)Oc2c(C)cccc2C)c2ccnc(Nc3ccc(N4CCN(C)CC4)cc3)n2)c(OC)c1	-75.1% (inactive)	
CC(N[C@H]1C[C@H]1c1ccccc1)c1ccc2c(c1)OCCO2 (stereo partly drawn)	1.78% (inactive)	
O=C(N[C@@H](COc1ccc2[nH]c(=O)[nH]c2c1)c1ccccc1)c1cccn(Cc2ccc(F)c(F)c2)c1=O	16.7% (inactive)	
CC(C)[C@H]1C(=O)N[C@H](CO)Cc2c[nH]c3cccc(c23)N1C	4.17% (inactive)	
NC(CP(=O)(O)O)C(=O)O (stereo not drawn)		inactive
CO/C=C(/C(=O)OC)c1ccccc1Oc1cc(Oc2ccccc2C#N)ncn1		10 µM (active)
N=c1c2c(-c3ccccc3)c(-c3ccccc3)n(Cc3ccccc3)c2ncn1C1CCC(O)CC1 (stereo not drawn)		1.72 µM (active)
CC(=Cc1csc(C)n1)[C@@H]1C[C@H]2O[C@]2(C)CCC[C@H](C)[C@@H](O)[C@@H](C)C(=O)C(C)(C)[C@@H](O)CC(=O)O1	-63.4% (inactive)	
